# High-throughput results: PubChem, National Center for Advancing Translational Sciences (NCATS)
# The list is not random: actives were taken first. Their share in the collection is about 1.1%.
# AMA1 RON2 block: qHTS for Inhibitors of AMA1-RON; Towards Development of Antimalarial Drug Lead: Primary Screen. AlphaScreen AMA1-biotinylated RON2 peptide binding. AID 720542, 2013. 0.2% of 360,000 active. Potency, µM (doses to about 58.2 µM), for inactives: top-dose activity change, negative = inhibition, usual class: inhibitors;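 note: 0% = vehicle wells and -100% = peptide control; nearly all actives have a fitted effect of over 45% in size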
#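 AMA1 (3D7) with his tag at 25 nM final met compounds first, then biotinylated RON2 peptide at 25 nM; detection used donor plus acceptor beads, 10 µg/mL apiece, read by AlphaScreen after 30 min at room temperature.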
# AmpC inh detg: qHTS Inhibitors of AmpC Beta-Lactamase (assay with detergent). P00811. AmpC hydrolysis of nitrocefin, absorbance 480 nm, 0.01% Triton. Potency, µM (highest dose often 114 µM), for the others: at the highest dose activity change, negative = inhibition, usual class: inhibitors. 0.041% of 370,000 active;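 note: 0% = no-compound wells and -100% = no-enzyme wells; nearly all actives have a fitted effect of over 25% in size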
#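 AmpC (5.3 nM in the dispensed reagent) in 20 mM phosphate pH 7.0 with 0.01% (detergent screen) or 0.0001% Triton X-100 was preincubated with compounds for 15 min at room temperature. Nitrocefin was then added from an 800 uM solution, and hydrolysis was followed at 480 nm.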
# AmpC no deterg: qHTS Inhibitors of AmpC Beta-Lactamase (assay without detergent); AmpC nitrocefin hydrolysis, absorbance 480 nm, 0.0001% Triton; Potency, µM (highest dose often 57.1 µM), inactives show at the top dose activity change, negative = inhibition, usual class: inhibitors; 0.52% of 330,000 active;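 note: plate controls were no compound for no effect and no enzyme for full effect; nearly all actives have a fitted effect of over 20% in size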
#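 20 mM phosphate pH 7.0 + 0.01% (detergent screen) or 0.0001% Triton X-100; 5.3 nM AmpC reagent; cpd preinc 15 min RT; nitrocefin (800 uM stock) to start; A480 q20 s × 4 min; Activity was normalised to no-enzyme and no-compound control wells.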
# Giardia FBPA inh-1: qHTS Assay for Inhibitors of Fructose-1,6-bisphosphate Aldolase from Giardia Lamblia | A8B2U2 | purified Giardia FBPA | Potency, µM (doses to about 59.6 µM), inactives show at the highest dose activity, negative = inhibition, hits mostly inhibitors | 0.71% of 290,000 active | AID 2451, 2010; note: nearly all actives have a fitted effect of over 55% in size
# Target sequence (A8B2U2 whole entry, looked up): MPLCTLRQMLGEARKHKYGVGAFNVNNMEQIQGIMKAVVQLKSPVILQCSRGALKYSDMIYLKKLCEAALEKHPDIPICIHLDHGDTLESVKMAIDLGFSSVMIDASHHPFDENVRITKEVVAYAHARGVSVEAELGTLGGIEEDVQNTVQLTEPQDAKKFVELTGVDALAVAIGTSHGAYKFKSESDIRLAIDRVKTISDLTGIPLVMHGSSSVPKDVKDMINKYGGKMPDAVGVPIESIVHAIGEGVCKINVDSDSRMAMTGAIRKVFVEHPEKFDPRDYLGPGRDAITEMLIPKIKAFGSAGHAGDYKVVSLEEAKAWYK
#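 40 nM FBPA preincubated 10 min at RT with compound (up to 57.5 uM final), then substrate plus GAPDH/TPI/NAD/arsenate coupling and diaphorase/resazurin added. Fluorescence read after 20 min at RT, 525/598 nm.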
# Giardia growth: qHTS Assay for Inhibitors of Fructose-1,6-bisphosphate Aldolase from Giardia Lamblia: Giardia lamblia growth inhibition | Potency, µM (top dose mostly 57.5 µM), for the others: top-dose activity change, negative = inhibition, actives largely listed as inhibitors | shares compounds with Giardia FBPA inh-1 | 5% of 1,500 active | Giardia lamblia trophozoite growth inhibition | AID 2785, 2010;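 note: trophozoites exposed to compound for 48 h at 37 °C; nearly all actives have a fitted effect of over 70% in size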
# Mammalian tox: qHTS Assay for Inhibitors of Fructose-1,6-bisphosphate Aldolase from Giardia Lamblia: Mammalian cellular toxicity. shares compounds with Giardia FBPA inh-1. mammalian cell viability counter-screen, qHTS. Potency, µM (series often up to 57.5 µM), for the others: at the highest dose viability change, negative = toxicity, usual class: inhibitors. 4% of 1,500 active. AID 2786, 2010;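 note: Chinese hamster ovary cells used as mammalian cytotoxicity surrogate; viability measured as cellular ATP by luminescence; compound exposure lasted 48 h before reading; nearly all actives have a fitted effect of over 60% in size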
# Giardia FBPA inh-2: qHTS Assay for Inhibitors of Fructose-1,6-bisphosphate Aldolase from Giardia Lamblia: Primary screen confirmation; Potency, µM (top dose mostly 57.5 µM), for the others: top-dose activity change, negative = inhibition, actives largely listed as inhibitors; shares compounds with Giardia FBPA inh-1; 5% of 1,500 active; purified Giardia aldolase enzyme activity, qHTS; note: nearly all actives have a fitted effect of over 45% in size
# Rabbit aldolase: qHTS Assay for Inhibitors of Fructose-1,6-bisphosphate Aldolase from Giardia Lamblia: Rabbit FBPA Selectivity | Potency, µM (top dose mostly 57.5 µM), for inactives: top-dose activity, negative = inhibition, actives largely listed as inhibitors | Rabbit muscle FBPA enzyme inhibition, selectivity counter-screen | 4% of 1,500 active | shares compounds with Giardia FBPA inh-1 | AID 2794, 2010; note: nearly all actives have a fitted effect of over 60% in size
# GAPDH counter: qHTS Assay for Inhibitors of Fructose-1,6-bisphosphate Aldolase from Giardia Lamblia: Coupling assay counterscreen confirmation. GAPDH coupling enzyme counterscreen, biochemical, qHTS. Potency, µM (titrated, usually from 57.5 µM), without a hit: at the highest dose activity change, negative = inhibition, hits mostly inhibitors. shares compounds with Giardia FBPA inh-1. 6% of 1,500 active; note: nearly all actives have a fitted effect of over 55% in size
# Numbers without * were called inactive; ? = inconclusive; . = no result shown; [ ] = dose if it differs, or a comment. Calls come from the whole dose curve; as a rule, active = well fitted curve in the direction sought with a large enough effect; inconclusive = small, poorly fitted or top-dose-only effect, or another doubt; inactive = no such curve, though single readings can be large; an effect the other way counts as inactive or inconclusive. Unless noted, % is set by controls: 0 for no effect and ±100 for the full control effect; potency is the fitted concentration of half-maximal effect.
SMILES,AMA1 RON2 block,AmpC inh detg,AmpC no deterg,Giardia FBPA inh-1,Giardia growth,Mammalian tox,Giardia FBPA inh-2,Rabbit aldolase,GAPDH counter
O=C(NC(=S)Nc1ncc(Br)cc1Br)c1ccccc1,70%,0%,-20%,6.3µM*,9%[38.3 µM],-24%,0%,23%,-3%
Cc1nnc(N/N=C/c2ccc(-c3ccccc3F)o2)n1N,99%,1%,-22%,16µM*,?,0%,16µM*,?,?
CC1(C(=O)NS(=O)(=O)c2cccc(Cl)c2)CCN1C(=O)Cc1ccc(Cl)cc1Cl (centres undefined),-8%,.,.,.,.,.,.,.,.
CCn1c(C)cc(C)c(C#N)c1=O,0%,2%,-19%,1%,.,.,.,.,.
O=c1ccc2cc(S(=O)(=O)NCc3ccc(Cl)cc3)ccc2[nH]1,.,20%,.,.,.,.,.,.,.
CN(C)S(=O)(=O)c1cccc(-n2sc3ccccc3c2=O)c1,8%,-2%,35µM*,14µM*,?,?,-5%,22µM*,-15%
CCOCCCNC(=O)c1[nH]c2cc(C)ccc2c1Sc1ccc(Cl)cc1,.,8%,.,.,.,.,.,.,.
CCn1nc(C)cc1-c1n[nH]c(=S)n1N,-3%,1%,-16%,7.1µM*,17%,21%,7%,-3%,14%
Cc1ccc(C(=O)Nc2ccc(S(=O)(=O)Nc3ncccn3)cc2)cc1[N+](=O)[O-],2%,-14%,-10%,25µM*,-14%[10.4 µM],3%,-7%,7%,-17%
N#CC1=C(Nc2ccccc2Cl)SC(c2ccccc2O)NC1=O (centres undefined),1%,3%,-31%,?,.,.,.,.,.
Cc1ccccc1OCC(O)CN1CCN(CC(O)COc2ccccc2C)C(C)C1 (centres undefined),-24%,2%,159%,14µM*,-25%,-9%,4%,6%,5%
CC(/C=N/n1c(-c2cc(C)[nH]n2)n[nH]c1=S)=C\c1ccco1,95%,-2%,-27%,2.5µM*,-14%[38.3 µM],-1%,?,-4%,-10%
CN(C)CC(=O)Nc1cc(C(F)(F)F)ccc1Cl,8%,?,2%,0%,.,.,.,.,.
CCOc1cc(/C=N/Nc2nnc(C)n2N)ccc1O,63%,13%,-4%,16µM*,-17%,14%,?,?,?
CC(=O)N1CCN(CC(O)COc2ccc(Br)cc2)CC1 (centres undefined),?,-11%,-1%,28µM*,?,8%,4%,13%,2%
CCCCN(C)S(=O)(=O)c1ccc(C(=O)Nc2nnc(C3=COCCO3)o2)cc1,88%,7%,-22%,18µM*,?,14%,5%,1%,3%
COc1ccc(C(=O)N/N=C/c2ccccn2)cc1OC,82%,-1%,-23%,16µM*,-14%,-4%,1%,0%,1%
CC(=O)N1CCCc2cc(S(=O)(=O)N3CCCC(C(=O)Nc4cccc(Cl)c4C)C3)ccc21 (centres undefined),.,2%,.,.,.,.,.,.,.
